Measurements published in PubChem BioAssay (EPA / NIEHS).
Several values for one entry are separate records, joined by “and”; a condition that tells them apart may be missing. Equal values may be shown once. Activity calls are given as the source filed them. Rule for the calls: active = hit-call score of the fitted dose curve at least 0.9, where 1 is the maximum; inactive = score below 0.9.

These molecules were tested on Vascular cell adhesion molecule 1 (VCAM1), VCAM1 (gene 7412) (assay: BSK_MyoF_VCAM1: BioMAP Diversity Plus: MyoF Assay for Vascular cell adhesion molecule 1 (VCAM1) Biomarker Activity (AID 2284231)). Conditions: primary human lung fibroblasts.
Method: BSK_MyoF is a cell-based, multiplexed-readout assay that uses lung fibroblasts, […], with measurements taken at 24 hours after chemical dosing in a microplate: 96-well plate.BSK_MyoF_VCAM1 is an assay component measured in the BSK_MyoF assay. It measures VCAM-1 antibody related to regulation of gene expression using ELISA technology.Data from the assay component BSK_MyoF_VCAM1 was analyzed at the endpoint, BSK_MyoF_VCAM1, in the positive analysis fitting direction relative to DMSO as the negative control and baseline of activity. Using a type of binding reporter, gain or loss-of-signal activity can be used to understand protein changes. To generalize the intended target to other relatable targets, this assay endpoint is annotated to the 'cell adhesion molecules' intended target family, where the subfamily is 'Immunoglobulin CAM'.
The levels of cell surface (or secreted, indicated by the prefix "s") biomarker endpoints were measured by ELISA. Overt cytotoxicity to cells in confluent adherent cultures (all systems other than the BT system) was assessed by measuring total protein levels using sulforhodamine B (SRB) staining in parallel cultures at the time of biomarker measurements, indicated as SRB endpoints. For proliferation assays for adherent cell types, individual cell types are cultured at sub-confluence and relative cell numbers quantified by SRB staining at time points optimized for each system (48 h: 3C and CASM3C systems; 72 h: BT and HDF3CGF systems; 96 h: SAg system). SRB was performed by staining cells with 0.1% SRB after fixation with 10% TCA and reading wells at 560 nm.Viability and proliferation of PBMC (T cells) was quantified by Alamar Blue reduction for the SAg and BT systems. For PBMC viability (referred to as PBMC Cytotoxicity within the assay endpoint names), cells were plated (75,000/well in a 96-well plate) and then chemical samples added for 1 h before addition of activators, SEB and TSST-1 (20 ng/mL final concentration each). Cells were incubated for 90 h. Then, Alamar Blue (20 uL/well) (Invitrogen, Cat DAL1100) was added for 6 h, and the plates were read with a fluorescence microplate reader at 546/580 nm (excitation/emission). For PBMC proliferation, cells were plated and activated as above but incubated for only 16 h prior to addition of Alamar Blue. Plates were read after 6 h.

**Q.** How did the AC50 turn out when `FC(F)(F)C(F)(F)C(F)(F)C(F)(F)C(F)(F)C(F)(F)I` was run?
**A.** The AC50 was 25.3 µM (active) and 40.7 µM (active).

**Q.** With `OCCC(F)(F)C(F)(F)C(F)(F)C(F)(F)F` as the molecule, how does the outcome read?
**A.** The outcome was “inactive”.

**Q.** Which outcome does the source give for `FC(F)=C(F)C(F)(F)C(F)(F)C(F)(F)C(F)(F)C(F)(F)C(F)(F)F` here?
**A.** The outcome was “inactive”.

**Q.** With `OCc1c[nH]c2ccccc12` as the molecule, how does the outcome read?
**A.** The outcome was “inactive”.

**Q.** Which outcome does the source give for `O=S(=O)(O)CCC(F)(F)C(F)(F)C(F)(F)C(F)(F)C(F)(F)C(F)(F)F` here?
**A.** The outcome was “inactive”.

**Q.** How did the outcome turn out when `FC(F)C(F)(F)COCC1CO1` (stereo not drawn) was run?
**A.** The outcome was “inactive”.

**Q.** For `OC(O)(C(F)C(O)(O)C(F)(F)F)C(F)(F)F`, which outcome is on record?
**A.** The outcome was “inactive”.

**Q.** For `O=C(Cl)C(F)(F)C(F)(F)C(F)(F)C(=O)Cl`, which outcome is on record?
**A.** The outcome was “inactive”.

**Q.** With `Cc1cccc(O)c1C` as the molecule, how does the outcome read?
**A.** Its outcome is “inactive”.

**Q.** Which outcome does the source give for `FC(F)(F)COC(OCC(F)(F)F)OCC(F)(F)F` here?
**A.** The outcome was “inactive”.

**Q.** How did the outcome turn out when `S=P(N1CC1)(N1CC1)N1CC1` was run?
**A.** Its outcome is “inactive”.

**Q.** For `C[Si](C)(C)C(F)(F)C(F)(F)C(F)(F)F`, which outcome is on record?
**A.** Its outcome is “inactive”.

**Q.** `NCC(F)(F)C(F)(F)C(F)(F)C(F)(F)F` was tested. Which outcome did it give?
**A.** The outcome was “inactive”.
